Unmarked numbers belong to inactive results. Calls of active or inactive are those of the source. Unless noted, no stated cut-off is given here; in the data, active means inhibition above about 36%; inactive means the rest.
Tests used:
[1] = test system: transactivating tegument protein VP16 (Human herpesvirus 1); assay: VP16 transactivation reporter inhibitors, counter-screen for SRC2 inhibitor project, cell-based, luminescence, single concentration (AID 652007); details: cell-based VP16 transactivation luciferase reporter, at 8.9 µM, hits give high values
[2] = biological target: Nuclear receptor coactivator 2 (Homo sapiens) (UniProt Q15596); assay: SRC2 coactivator transcriptional activity inhibitors, confirmation, cell-based, luminescence, HEK293, triplicate (AID 652008;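 active means mean inhibition above 46.5%, the solvent-only control mean plus 3 SD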;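 further: 0% = DMSO-treated cells and 100% = Gossypol at 36 µM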); details: HEK293 GAL4-SRC2 luciferase reporter, at 8.9 µM, hits give high values
Nuclear receptor coactivator 2 (Homo sapiens), sequence (Q15596 whole entry, looked up, the tested form may be a part): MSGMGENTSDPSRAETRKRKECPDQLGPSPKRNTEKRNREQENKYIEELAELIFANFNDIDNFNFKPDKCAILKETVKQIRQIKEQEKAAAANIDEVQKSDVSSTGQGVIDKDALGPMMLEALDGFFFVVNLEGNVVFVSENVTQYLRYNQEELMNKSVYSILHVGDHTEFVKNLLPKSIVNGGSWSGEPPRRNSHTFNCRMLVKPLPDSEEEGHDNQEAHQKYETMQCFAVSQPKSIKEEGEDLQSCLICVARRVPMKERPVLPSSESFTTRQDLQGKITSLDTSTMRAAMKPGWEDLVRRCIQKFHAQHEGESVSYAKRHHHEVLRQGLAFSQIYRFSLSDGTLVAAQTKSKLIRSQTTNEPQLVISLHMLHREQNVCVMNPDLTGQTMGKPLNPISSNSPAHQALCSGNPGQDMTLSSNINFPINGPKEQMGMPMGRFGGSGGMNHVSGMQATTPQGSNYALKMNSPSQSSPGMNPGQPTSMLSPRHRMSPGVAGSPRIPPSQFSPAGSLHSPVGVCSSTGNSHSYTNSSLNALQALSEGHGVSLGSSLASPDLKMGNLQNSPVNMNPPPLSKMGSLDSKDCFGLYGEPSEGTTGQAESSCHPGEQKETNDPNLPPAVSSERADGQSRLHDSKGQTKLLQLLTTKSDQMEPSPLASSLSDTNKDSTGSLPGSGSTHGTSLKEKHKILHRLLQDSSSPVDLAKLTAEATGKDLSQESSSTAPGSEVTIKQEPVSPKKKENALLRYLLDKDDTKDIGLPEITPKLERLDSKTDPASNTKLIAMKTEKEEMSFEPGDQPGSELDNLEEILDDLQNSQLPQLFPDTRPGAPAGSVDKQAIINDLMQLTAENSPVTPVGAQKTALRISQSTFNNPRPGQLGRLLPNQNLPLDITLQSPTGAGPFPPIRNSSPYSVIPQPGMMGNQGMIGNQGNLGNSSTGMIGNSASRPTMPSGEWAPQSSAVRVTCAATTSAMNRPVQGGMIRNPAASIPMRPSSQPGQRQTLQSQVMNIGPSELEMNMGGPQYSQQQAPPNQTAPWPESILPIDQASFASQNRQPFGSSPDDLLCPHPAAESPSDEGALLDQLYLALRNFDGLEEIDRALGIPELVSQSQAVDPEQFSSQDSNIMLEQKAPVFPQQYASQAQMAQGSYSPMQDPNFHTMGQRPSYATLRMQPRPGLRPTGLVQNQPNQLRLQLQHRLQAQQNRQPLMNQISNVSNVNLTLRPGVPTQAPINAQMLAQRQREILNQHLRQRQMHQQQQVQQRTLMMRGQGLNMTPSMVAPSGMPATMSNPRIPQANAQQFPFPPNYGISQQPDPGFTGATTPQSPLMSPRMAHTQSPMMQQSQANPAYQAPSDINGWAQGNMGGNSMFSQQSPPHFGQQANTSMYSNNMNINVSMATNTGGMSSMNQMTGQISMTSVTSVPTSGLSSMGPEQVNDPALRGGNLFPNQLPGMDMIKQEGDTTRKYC

Question: Which results are given for `CCN(CC)c1ccc(/C=C/c2cc(-c3ccccc3)c3ccccc3n2)cc1`?
Answer: inhibition [1]: -11.2%; inhibition [2]: -13.1%

Question: With `Cc1ccc(Nc2nc(-c3c(C)nc4ccccn34)cs2)cc1` as the molecule, how does the inhibition [1] read?
Answer: The inhibition was -16.9%.

Question: What about the inhibition [2] of the same molecule?
Answer: The inhibition was 20.1%.

Question: Which inhibition [1] does the source give for `COC(=O)C1Cc2ccccc2CN1C(=O)CCl` (stereo not drawn) here?
Answer: Its inhibition is 27.7%.

Question: And the inhibition [2]?
Answer: The inhibition was 33.2%.

Question: With `CC(C)(C)NS(=O)(=O)c1ccc(Oc2ncc(C(F)(F)F)cc2Cl)cc1` as the molecule, how does the inhibition [1] read?
Answer: The inhibition was -20%.

Question: What about the inhibition [2] of the same molecule?
Answer: Its inhibition is 14.2%.

Question: How did the inhibition [1] turn out when `CC(=C\c1ccccc1)/C=C1/SC(=S)N(CCCC(=O)O)C1=O` was run?
Answer: Its inhibition is 78.9% (active).

Question: What about the inhibition [2] of the same molecule?
Answer: The inhibition was 79.2% (active).

Question: Which inhibition [1] does the source give for `Cc1ccc(/C=C2\SC(=S)N(CCCC(=O)Nc3cc(C)on3)C2=O)cc1` here?
Answer: Its inhibition is 31.6%.

Question: What about the inhibition [2] of the same molecule?
Answer: Its inhibition is 68.8% (active).

Question: For `COc1cc(NC(=O)CSc2nnc3c(C)cc4cc(C)cc(C)c4n23)c(C(=O)O)cc1OC`, which inhibition [1] is on record?
Answer: Its inhibition is -9.86%.

Question: What about the inhibition [2] of the same molecule?
Answer: Its inhibition is -11.4%.

Question: For `C=CCN(CC#CCN(C)C(=O)c1cccn1C(=O)OC(C)(C)C)Cc1ccc(OC)cc1OC`, which inhibition [1] is on record?
Answer: Its inhibition is -6.71%.

Question: What about the inhibition [2] of the same molecule?
Answer: Its inhibition is -1.62%.

Question: Which results are given for `Cc1nc([N+](=O)[O-])c(C(=O)OCc2ccccc2F)n1C`?
Answer: inhibition [1]: -22.8%; inhibition [2]: 1.38%

Question: For `COc1cc(C#Cc2c(-c3cncn3C)n(C)c3ccc(-c4ccc(OC)nc4)cc23)cc(OC)c1`, which inhibition [1] is on record?
Answer: The inhibition was -13.2%.

Question: What about the inhibition [2] of the same molecule?
Answer: Its inhibition is -23.7%.

Question: With `O=C(N/N=C/c1ccc([N+](=O)[O-])o1)c1cc2ccccc2o1` as the molecule, how does the inhibition [1] read?
Answer: Its inhibition is 21.6%.

Question: What about the inhibition [2] of the same molecule?
Answer: The inhibition was 56.4% (active).

Question: How did the inhibition [1] turn out when `COc1cc(OC)c(CN2CCc3c([nH]c4ccccc34)C2)cc1Br` was run?
Answer: The inhibition was -7.11%.

Question: What about the inhibition [2] of the same molecule?
Answer: Its inhibition is -4.79%.

Question: Which results are given for `C[C@H]1CCC[C@@H](O)CC(=O)c2c(O)cc(O)cc2CC(=O)O1`?
Answer: inhibition [1]: 24%; inhibition [2]: 32.3%

Question: With `O=C(N=C1SC2CS(=O)(=O)CC2N1Cc1ccccc1)C1CCCO1` (stereo not drawn) as the molecule, how does the inhibition [1] read?
Answer: The inhibition was -0.59%.

Question: And the inhibition [2]?
Answer: The inhibition was -2.87%.

Question: `CCC(=O)Nc1ccc(NCc2ccc(-c3ccccc3)cc2)cc1` was tested. Which inhibition [1] did it give?
Answer: Its inhibition is 20.7%.

Question: And the inhibition [2]?
Answer: The inhibition was 17.8%.

Question: `O=S(=O)(c1ccc2c(c1)OCCO2)N1CCN(c2ncnc3sccc23)CC1` was tested. Which inhibition [1] did it give?
Answer: The inhibition was 6.15%.

Question: What about the inhibition [2] of the same molecule?
Answer: Its inhibition is 36.6%.

Question: What does the source list for `O=C(Nc1ccc(F)cc1)c1nc(S(=O)(=O)Cc2ccccc2)ncc1Cl`?
Answer: inhibition [1]: 36.6% (active); inhibition [2]: 37.9%

Question: What does the source list for `C[C@H]1CN([C@@H](C)CO)S(=O)(=O)c2ccc(Br)cc2O[C@H]1CN(C)Cc1ccccc1F`?
Answer: inhibition [1]: 22.8%; inhibition [2]: 16.8%

Question: Which results are given for `O=C1c2ccccc2S(=O)(=O)N1Cc1nc2ccccc2s1`?
Answer: inhibition [1]: 6.44%; inhibition [2]: 31.4%

— PubChem BioAssay
